This passage reports Potency and outcome results from PubChem BioAssay (Tox21).

“And” between values parts separate entries of the source, which are not always exact repeats. Identical values can stand only once. Inconclusive results are not listed. Some compounds were tested as several samples or in several runs, with calls that do not always agree. The source made the active and inactive calls. Unless noted, calls come from the whole dose curve; as a rule, active = well fitted curve in the direction sought with a large enough effect in the repeat runs; inconclusive = weak or mixed curves; inactive = no such curve, though single readings can be large; an effect the other way counts as inactive or inconclusive.

A short description of test [1]: qHTS assay to identify small molecule antagonists of the peroxisome proliferator-activated receptor delta (PPARd) signaling pathway - cell viability counter screen (AID 743213). Note: nearly all actives have a fitted effect of over 50% in size. Note: potency is the fitted concentration of half-maximal effect. The method in brief: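 HEK293H cells with the PPARd UAS-bla reporter, co-treated 17 h at 37 C with compounds and L165041 (300 nM final), were lysed with CellTiter-Glo. Luminescence indicated viable cell content.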

The nature of test [2]: qHTS assay to identify small molecule agonists of the farnesoid-X-receptor (FXR) signaling pathway - cell viability counter screen (AID 743218). Note: nearly all actives have a fitted effect of over 45% in size. Note: potency is the fitted concentration of half-maximal effect. The procedure, abridged:
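HEK 293T FXR-bla cells; 5 h pre-incubation, 16 h compound exposure at 37 C; LiveBLAzer substrate 2 h RT, then CellTiter-Glo 30 min RT, luminescence.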

A short description of test [3]: qHTS assay to identify small molecule antagonists of the farnesoid-X-receptor (FXR) signaling pathway - cell viability counter screen (AID 743221; active = well fitted cell-killing curve with a large enough effect in the repeat runs, not every such curve was filed as active; note: nearly all actives have a fitted effect of over 50% in size; note: potency is the fitted concentration of half-maximal effect). The procedure, abridged:
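Cytotoxicity counter screen run in the FXR-bla reporter wells: HEK 293T cells exposed to compound with 50 uM (final) chenodeoxycholic acid for 16 h, 37 C, then viability measured by CellTiter-Glo luminescence after 30 min, room temperature.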

A short description of test [4]: qHTS assay to identify small molecule agonists of the endoplasmic reticulum stress response signaling pathway - cell viability counter screen (AID 1159517; calls by dose curve; note: nearly all actives have a fitted effect of over 50% in size; note: potency is the fitted concentration of half-maximal effect). The procedure, abridged:
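Luminescence readout: CellTiter-Glo, 30 min RT, same wells as the ESRE-bla reporter read. HeLa ESRE-bla, 1,500 cells/well, o/n 37 C; cpd 5 hr 37 C/5% CO2.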

Test [5] is described as follows: qHTS assay to identify small molecule antagonists of the retinoid-related orphan receptor gamma (ROR-gamma) signaling pathway - cell viability counter screen (AID 1159520). Note: nearly all actives have a fitted effect of over 50% in size. Note: potency is the fitted concentration of half-maximal effect. The procedure, abridged:
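Tet-on ROR gamma CHO cells (1,000/well) were plated 4 hr, given compounds in DMSO for 2 hr at 37 C, then induced with 1 uM final doxycycline for 16 hr. Viability was read as ATP by CellTiter-Glo luminescence after 30 min.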

In test [6] the target is Nuclear receptor ROR-gamma (Homo sapiens) (UniProt P51449). As to the kind of experiment: qHTS assay to identify small molecule antagonists of the retinoid-related orphan receptor gamma (ROR-gamma) signaling pathway (AID 1159521; note: nearly all actives have a fitted effect of over 50% in size; note: potency is the fitted concentration of half-maximal effect). The method in brief: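 Antagonist read-out: drop in luminescence (ONE-Glo) from an RORE-LUC reporter in CHO cells with doxycycline-inducible ROR-gamma; 2 hr compound pretreatment, 1 uM doxycycline, 16 hr incubation at 37 C.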

Test [7] can be described thus: qHTS assay to identify small molecule agonists of the RXR signaling pathway - cell viability counter screen (AID 1159529). Note: nearly all actives have a fitted effect of over 50% in size. Note: potency is the fitted concentration of half-maximal effect. The method in brief:
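CellTiter-Glo luminescence gave viability in the wells also read for beta-lactamase. Cells (RXR-alpha-UAS-bla HEK 293T, 2% charcoal-stripped FBS medium) had 5 hr plating, then 16 hr compound exposure at 37 C; tetraoctyl ammonium bromide served as positive control.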

A short description of test [8]: qHTS assay to identify small molecule agonists of the AP-1 signaling pathway - cell viability counter screen (AID 1159525; calls by dose curve; note: nearly all actives have a fitted effect of over 55% in size; note: potency is the fitted concentration of half-maximal effect). The method in brief:
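ME-180 AP-1-bla, 2500 cells/well, Opti-MEM + 0.5% dialyzed FBS; overnight 37 °C; cpd 15-pt titration, 5 h 37 °C; CellTiter-Glo 30 min RT; luminescence read; normalised to TOAB and DMSO controls.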

Test [9] in a line: qHTS assay to identify small molecule agonists of the peroxisome proliferator-activated receptor delta (PPARd) signaling pathway - cell viability counter screen (AID 743211). Note: nearly all actives have a fitted effect of over 55% in size. Note: potency is the fitted concentration of half-maximal effect. The procedure, abridged: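 Viability was measured as CellTiter-Glo luminescence (30 min, room temperature) in the same wells as the beta-lactamase readout. GeneBLAzer PPARd UAS-bla HEK293H cells received compound after 5 h plating and were incubated 17 h at 37 C.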

The target of test [10] is Bile acid receptor (Homo sapiens) (UniProt Q96RI1). As to the kind of experiment: qHTS assay to identify small molecule agonists of the farnesoid-X-receptor (FXR) signaling pathway (AID 743220; active = well fitted activation curve with a large enough effect in the signal ratio in the repeat runs, not every such curve was filed as active; the % refers to the signal ratio). The method in brief:
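Beta-lactamase reporter under UAS control in GeneBLAzer FXR HEK 293T cells (5000/well) measured with LiveBLAzer FRET substrate after 2 h at room temperature. Compound exposure lasted 16 h at 37C.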

For test [11], the target named is Vitamin D3 receptor (Homo sapiens) (UniProt P11473). As to the kind of experiment: qHTS assay to identify small molecule agonists of the vitamin D receptor (VDR) signaling pathway (AID 743222; calls by dose curve). The method in brief: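 VDR-bla cells, 2,000/well; 4 h preincubation 37C; cpd (DMSO) 16 h; LiveBLAzer B/G substrate 2 h RT; fluorescence intensity read.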
Vitamin D3 receptor (Homo sapiens), sequence (P11473 whole entry, looked up): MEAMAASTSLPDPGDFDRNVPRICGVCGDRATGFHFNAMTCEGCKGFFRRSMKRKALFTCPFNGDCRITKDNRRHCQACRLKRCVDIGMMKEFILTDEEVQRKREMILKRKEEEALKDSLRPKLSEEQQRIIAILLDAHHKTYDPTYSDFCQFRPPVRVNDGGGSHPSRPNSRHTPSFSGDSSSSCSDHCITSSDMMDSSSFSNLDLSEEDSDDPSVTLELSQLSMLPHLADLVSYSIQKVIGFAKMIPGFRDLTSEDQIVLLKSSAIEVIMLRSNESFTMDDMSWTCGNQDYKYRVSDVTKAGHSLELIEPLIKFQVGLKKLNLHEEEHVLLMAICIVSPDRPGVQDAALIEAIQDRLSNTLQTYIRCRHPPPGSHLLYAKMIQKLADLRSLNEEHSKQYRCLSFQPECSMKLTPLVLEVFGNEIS
Test [12] has the same target. As to the kind of experiment: qHTS assay to identify small molecule antagonists of the vitamin D receptor (VDR) signaling pathway (AID 743223; active = well fitted inhibition curve with a large enough effect in the signal ratio in the repeat runs, not every such curve was filed as active; the % refers to the signal ratio). The method in brief: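 Antagonist mode: compound added to VDR-bla cells alongside agonist 1alpha,25-dihydroxyvitamin D3 (3 nM final), incubation 16 h at 37C. Read-out is LiveBLAzer FRET fluorescence, 2 h at room temperature.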

Test [13] is described as follows: qHTS assay to identify small molecule antagonists of the vitamin D receptor (VDR) signaling pathway - cell viability counter screen (AID 743225). Note: nearly all actives have a fitted effect of over 50% in size. Note: potency is the fitted concentration of half-maximal effect. The method in brief:
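Cytotoxicity counter screen read by CellTiter-Glo luminescence (30 min, room temperature) in the same wells as the VDR-bla antagonist readout. HEK 293T VDR-UAS-bla cells had 16 h at 37C with compound and 3 nM (final) 1-alpha,25-dihydroxyvitamin D3, then 2 h with FRET substrate.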

A short description of test [14]: qHTS assay to identify small molecule agonists of the vitamin D receptor (VDR) signaling pathway - cell viability counter screen (AID 743224). Note: nearly all actives have a fitted effect of over 50% in size. Note: potency is the fitted concentration of half-maximal effect. The procedure, abridged: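 Luminescence from CellTiter-Glo, read after 30 min at room temperature, reports viability of VDR-bla cells treated with compounds for 16 h at 37C in the wells used for the beta-lactamase FRET read.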

For test [15], the target named is Retinoic acid receptor RXR-alpha (Homo sapiens) (UniProt P19793). As to the kind of experiment: qHTS assay to identify small molecule agonists of the RXR signaling pathway (AID 1159527; calls by dose curve; note: nearly all actives have a fitted effect of over 35% in size). The procedure, abridged:
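Agonist-mode beta-lactamase reporter assay: HEK 293T RXR-alpha-UAS-bla cells treated 16 hr at 37 C with compounds, 9-cis retinoic acid as positive control. LiveBLAzer FRET substrate, 405 nm excitation, 460/530 nm emission.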

Test [16] deals with Peroxisome proliferator-activated receptor delta (Homo sapiens) (UniProt Q03181). The experiment in a line: qHTS assay to identify small molecule agonists of the peroxisome proliferator-activated receptor delta (PPARd) signaling pathway (AID 743212; calls by dose curve). The procedure, abridged:
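GeneBLAzer PPARd UAS-bla HEK293H cells (beta-lactamase reporter under UAS control), plated and rested 5 h at 37 C, then exposed to compounds in DMSO at 37 C; LiveBLAzer B/G FRET substrate added, 2 h room temperature, fluorescence read.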

Test [17] deals with Bile acid receptor (Homo sapiens) (UniProt Q96RI1). The experiment in a line: qHTS assay to identify small molecule antagonists of the farnesoid-X-receptor (FXR) signaling pathway (AID 743217; active = well fitted inhibition curve with a large enough effect in the signal ratio in the repeat runs, not every such curve was filed as active; the % refers to the signal ratio). The method in brief:
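HEK 293T FXR-UAS-bla, 5000 cells/well; compound + CDCA 50 uM final; 16 h, 37 °C; B/G FRET substrate 2 h RT; fluorescence.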

The nature of test [18]: qHTS assay to identify small molecule agonists of the AP-1 signaling pathway (AID 1159526; calls by dose curve).
Test [19] deals with Peroxisome proliferator-activated receptor delta (Homo sapiens) (UniProt Q03181). As to the kind of experiment: qHTS assay to identify small molecule antagonists of the peroxisome proliferator-activated receptor delta (PPARd) signaling pathway (AID 743215; active = well fitted inhibition curve with a large enough effect in the signal ratio in the repeat runs, not every such curve was filed as active; the % refers to the signal ratio;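 note: cells stimulated with agonist L165041 at 300 nM final during compound exposure; potency is the fitted concentration of half-maximal effect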). The method in brief: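 Read-out is beta-lactamase FRET fluorescence, measured 2 h after substrate addition at room temperature. Beforehand, UAS-bla HEK293H cells carrying the PPARd reporter were exposed to compounds with L165041 at 300 nM final for 17 h at 37 C.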
Peroxisome proliferator-activated receptor delta (Homo sapiens), sequence (Q03181 whole entry, looked up): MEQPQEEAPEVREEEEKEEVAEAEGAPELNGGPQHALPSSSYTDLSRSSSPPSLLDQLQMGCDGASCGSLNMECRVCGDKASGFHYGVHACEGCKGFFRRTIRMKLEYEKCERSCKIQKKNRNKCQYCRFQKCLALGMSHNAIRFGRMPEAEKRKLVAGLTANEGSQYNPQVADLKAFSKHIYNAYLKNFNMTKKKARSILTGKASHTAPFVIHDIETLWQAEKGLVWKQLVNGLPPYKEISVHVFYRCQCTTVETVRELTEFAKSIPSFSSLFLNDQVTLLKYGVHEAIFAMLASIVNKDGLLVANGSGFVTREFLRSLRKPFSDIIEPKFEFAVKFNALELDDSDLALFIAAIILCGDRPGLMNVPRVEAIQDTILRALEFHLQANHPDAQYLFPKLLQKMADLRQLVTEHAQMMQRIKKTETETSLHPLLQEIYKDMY

Bile acid receptor (Homo sapiens), sequence (Q96RI1 whole entry, looked up): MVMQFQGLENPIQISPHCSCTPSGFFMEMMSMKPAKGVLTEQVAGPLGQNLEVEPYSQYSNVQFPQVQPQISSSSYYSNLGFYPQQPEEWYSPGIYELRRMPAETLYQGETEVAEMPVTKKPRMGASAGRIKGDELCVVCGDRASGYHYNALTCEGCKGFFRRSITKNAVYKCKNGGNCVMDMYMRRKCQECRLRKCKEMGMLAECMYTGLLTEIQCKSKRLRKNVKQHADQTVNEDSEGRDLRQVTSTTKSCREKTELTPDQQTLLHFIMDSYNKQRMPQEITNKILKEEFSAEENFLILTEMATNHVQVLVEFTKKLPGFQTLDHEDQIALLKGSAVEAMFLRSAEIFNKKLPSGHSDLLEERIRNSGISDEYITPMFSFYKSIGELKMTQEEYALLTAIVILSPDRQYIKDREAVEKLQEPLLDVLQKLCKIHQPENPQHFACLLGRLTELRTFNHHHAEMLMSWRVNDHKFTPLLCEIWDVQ
Retinoic acid receptor RXR-alpha (Homo sapiens), sequence (P19793 whole entry, looked up): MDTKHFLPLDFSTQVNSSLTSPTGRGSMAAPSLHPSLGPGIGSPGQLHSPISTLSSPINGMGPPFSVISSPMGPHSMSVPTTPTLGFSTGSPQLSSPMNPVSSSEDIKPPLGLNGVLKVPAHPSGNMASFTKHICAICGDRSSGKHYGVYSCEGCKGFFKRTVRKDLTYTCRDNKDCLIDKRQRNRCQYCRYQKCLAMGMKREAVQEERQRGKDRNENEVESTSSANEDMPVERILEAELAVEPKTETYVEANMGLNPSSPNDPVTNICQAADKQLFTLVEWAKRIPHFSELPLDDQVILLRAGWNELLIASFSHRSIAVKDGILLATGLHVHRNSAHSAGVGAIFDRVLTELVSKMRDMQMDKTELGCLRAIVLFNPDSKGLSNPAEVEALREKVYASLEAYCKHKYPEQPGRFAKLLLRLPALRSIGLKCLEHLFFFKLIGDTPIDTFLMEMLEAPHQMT

With `C[C@@]12C(=O)OC(=O)[C@]1(C)C1CCC2O1`, the Potency was 8.41 µM (active) in [1]; 11.9 µM (active) in [2]; 13.3 µM (active) in test [3]; 4.22 µM (active) in test [5]; 4.22 µM (active) in test [6]. Further, the Potency entry in [4] and in test [7] was “inactive” in each case.

Turning to `COc1cc(C=C2CCC/C(=C\c3ccc(O)c(OC)c3)C2=O)ccc1O`, the Potency in test [1] was 33.5 µM (active); in test [2] it was 21.1 µM (active); in test [3], 23.7 µM (active); in [5], 29.8 µM (active); in test [8], 26.8 µM (active). Besides, the Potency entry in [4] was “inactive”.

As to `CSc1c(Cl)c(Cl)c(Cl)c(Cl)c1Cl`, the Potency in [9] was 54.6 µM (active); in [4], 54.6 µM (active); in test [7] it was 43.4 µM (active). For the same molecule, the Potency entry in test [1], in test [10], in test [3], in test [11], in test [12] and in [13] was “inactive” throughout. The Potency entry in test [5] and in test [6] was “inactive” each time.

Take `O=C1c2c(O)ccc([N+](=O)[O-])c2C(=O)c2c([N+](=O)[O-])ccc(O)c21`: the Potency in test [9] is 12.2 µM (active); in test [1], 13.7 µM (active); in [2], 54.4 µM (active); in test [3] it was 43.2 µM (active); in test [13] it was 9.68 µM (active); in [4] it was 24.3 µM (active). For the same molecule, the Potency in test [5] is 27.1 µM (active); in test [6] it was 24.1 µM (active); in test [8], 24.3 µM (active); in [7] it was 17.2 µM (active).

For `Cc1ccc(-n2[nH]c(C)c(N=Nc3cccc(-c4cccc(C(=O)O)c4)c3O)c2=O)cc1C`, the Potency in test [9] was 26.6 µM (active); in [8], 26.8 µM (active). Besides, the Potency entry in test [1], in test [10], in test [3], in test [14], in test [13] and in test [4] was “inactive” throughout. Also, the Potency result in test [15] was “inactive”.

`CCCCC(CC)COC(=O)c1ccc(O)cc1` (configuration not stated): in test [16], the call was inactive. Further, the Potency was 34.5 µM (active) and 38.9 µM (active) in [1]; 48.8 µM (active) in test [3]; 21.8 µM (active) and 49 µM (active) in [14]; 49 µM (active) in test [4]; 24.5 µM (active) and 49 µM (active) in test [8]; 38.8 µM (active) and 49 µM (active) in [7]. For the same molecule, the Potency entry in [10] and in test [11] was “inactive” each time.

With `Cc1c(C)n(Cc2ccccc2)c2ccc(C(=O)OCCN(C)C)cc12`, the Potency in test [9] is 26.6 µM (active). The Potency result in test [17], in test [10], in test [3], in test [11], in test [12] and in [4] was “inactive” in each case. Moreover, the Potency result in [8] is “inactive”.

Consider `Oc1c(Br)cc(Br)c2cccnc12`, for which the values for the Potency in [1], in test [14] and in test [7] were 3.35 µM (active), 3.35 µM (active) and 1.51 µM (active), respectively. In addition, the Potency result in [2], in test [3], in [4] and in test [8] was “inactive” in each case.

With `CN1[C@@H]2CC[C@@H]1CC(OC(=O)C(CO)c1ccccc1)C2` (some centres not stated), the Potency entry in [9], in test [1], in test [2], in [3], in [4] and in test [8] was “inactive” in each case. The Potency result in [18] and in [15] was “inactive” in each case.

With `CSc1ccc2c(c1)N(CCC1CCCCN1C)c1ccccc1S2` (configuration not stated), the call in test [16] was inactive. Also, the Potency in test [1] is 21.8 µM (active) and 13.3 µM (active); in [19] it was 26.6 µM (active); in test [2] it was 21.8 µM (active) and 16.8 µM (active); in test [3] it was 38.7 µM (active) and 29.8 µM (active); in test [14], “inactive and 26.6 µM (active)”; in test [13], 24.4 µM (active) and 23.9 µM (active). Moreover, the Potency is 43.5 µM (active) in test [4]; 27.2 µM (active) and inactive in test [6]; 43.5 µM (active) and inactive in test [8]; 19.4 µM (active) and 26.8 µM (active) in [7]. The Potency result in [11] is “inactive”.
